The panel holds about 83,000 compounds, 20% with a hit somewhere; the sample as a whole holds those more often.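 Results are percent growth after 48 hours of single-concentration exposure. 100 means growth as in untreated cells, lower positive values show inhibition; negative values down to -100 show cell death.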 Values without a mark were called inactive. Active and inactive are the calls of the source. The calls were made as follows: active = growth percent below 10; inactive = the rest.
Assays:
Assay in all cases: NCI-60 one-dose screen, 48 h (100 = growth as untreated, 0 = no growth, -100 = all killed)
Conditions in all cases: 10 µM unless noted
NCI-H23 lung = system: NCI-H23 lung
NCI-H226 lung = system: NCI-H226 lung
NCI-H322M lung = system: NCI-H322M lung
HOP-62 NSCLC = system: HOP-62 NSCLC
NCI-H460 lung = system: NCI-H460 lung
HOP-92 NSCLC = system: HOP-92 NSCLC
NCI-H522 lung = system: NCI-H522 lung
A549/ATCC NSCLC = system: A549/ATCC NSCLC
786-0 renal = system: 786-0 renal
COLO 205 colon = system: COLO 205 colon
DU-145 prostate = system: DU-145 prostate
K-562 leukemia = system: K-562 leukemia
MALME-3M melanoma = system: MALME-3M melanoma
MDA-MB-231 breast = system: MDA-MB-231 breast
RXF 393 renal = system: RXF 393 renal
SF-268 CNS = system: SF-268 CNS
SF-295 CNS = system: SF-295 CNS
SF-539 CNS = system: SF-539 CNS
UACC-257 melanoma = system: UACC-257 melanoma
M14 melanoma = system: M14 melanoma

Compound	growth (NCI-H23 lung)	growth (NCI-H226 lung)	growth (NCI-H322M lung)	growth (HOP-62 NSCLC)	growth (NCI-H460 lung)	growth (HOP-92 NSCLC)	growth (NCI-H522 lung)	growth (A549/ATCC NSCLC)	growth (786-0 renal)	growth (COLO 205 colon)	growth (DU-145 prostate)	growth (K-562 leukemia)	growth (MALME-3M melanoma)	growth (MDA-MB-231 breast) [%]	growth (RXF 393 renal)	growth (SF-268 CNS)	growth (SF-295 CNS)	growth (SF-539 CNS)	growth (UACC-257 melanoma)	growth (M14 melanoma)
CCCCCCCCCCCCCCCCCCOc1ccc(CC(=O)OCC[N+](C)(C)C)cc1	93.3%	95.1%	103%	108%	100%	103%	95.7%	94.6%	93%	115%	99.9%	47.7%	113%	110	90.1%	104%	97.6%	97.9%	108%	91.5%
O=C(O)c1cn(C2CC2)c2cc(N3CCN(C(=O)Nc4nc(-c5ccc(Cl)cc5)cs4)CC3)c(F)cc2c1=O	8.09% (active)	19.7%	4.8% (active)	20.5%	8.14% (active)	-22.2% (active)	-6.18% (active)	6.96% (active)	22.6%	6.21% (active)	11.4%	8.49% (active)	-20.2% (active)	–	41.6%	20.6%	-3.25% (active)	14.7%	-12.5% (active)	18.2%
CSc1ccc2c(c1)c(CCN)c(C)n2Cc1ccc(Cl)c(Cl)c1	-89.7% (active)	-59.8% (active)	-83% (active)	-78.2% (active)	-70.6% (active)	-91.6% (active)	-76.5% (active)	-77.9% (active)	-76.1% (active)	-75.8% (active)	-89.4% (active)	-66.1% (active)	-75.4% (active)	–	-82.5% (active)	-71.1% (active)	-90.9% (active)	-82.8% (active)	-73.3% (active)	-85% (active)
C=CCc1cc(C)ccc1NC(C(=O)NCC(=O)OC)c1ccccc1 (stereo not drawn)	93.7%	95.1%	95.3%	85.5%	116%	103%	96.4%	93%	94.1%	100%	112%	106%	105%	–	109%	95%	92.9%	94.5%	104%	96.6%
O=C1CSC(c2c(Cl)cccc2Cl)N1c1nc(Cl)cc(=O)[nH]1 (stereo not drawn)	104%	99.8%	177%	95.8%	101%	65%	75.8%	103%	90.7%	111%	123%	93.2%	216%	108	113%	106%	91.3%	102%	99.6%	106%
COC(=O)CCC/C=C\C[C@H]1C=CC(=O)/C1=C/C[C@@H](O)CCc1cccc(C(F)(F)F)c1	-13.7% (active)	-48.4% (active)	-14.3% (active)	-47.3% (active)	-41.8% (active)	-37.1% (active)	-75.1% (active)	-24.2% (active)	-61.1% (active)	-49.3% (active)	2.5% (active)	1.71% (active)	58.4%	–	-73.5% (active)	-2.42% (active)	-21.1% (active)	-14.1% (active)	-6.49% (active)	-32.4% (active)
COC1=C(C)C(=O)c2c(c(CCCl)c3n2CCC3OC(C)=O)C1=O (stereo not drawn)	-12% (active)	-14.9% (active)	-14.8% (active)	-22.4% (active)	-14.3% (active)	56.4%	-56.9% (active)	1.27% (active)	-32.4% (active)	-60% (active)	-9.56% (active)	12.7%	-64.3% (active)	–	-54.3% (active)	10.4%	-11.7% (active)	-41.7% (active)	-50.2% (active)	-46.3% (active)
COc1ccc(-c2csc(NC(=O)N3CCN(c4cc5c(cc4F)c(=O)c(C(=O)O)cn5C4CC4)CC3)n2)cc1	-2.88% (active)	18.8%	7.07% (active)	20%	4.13% (active)	-25.6% (active)	-13.9% (active)	3.2% (active)	20.7%	9.52% (active)	10.6%	11.7%	-11.4% (active)	–	34.4%	20%	-4.61% (active)	20.6%	-17.6% (active)	9.8% (active)
CCc1cccc2c1S/C(=C/c1ccc(OC)cc1)C2=O	50.1%	85.7%	86.7%	45.4%	56%	72.2%	42.7%	89%	63.6%	105%	49.5%	11.2%	51.7%	46.5	40.1%	64.5%	62.9%	8.87% (active)	72.6%	28.3%
CCCCCCCNC(=O)CCCNc1ncnc2c1ncn2-c1cccc(C(C)O)c1 (stereo not drawn)	90.7%	79.3%	108%	95.9%	99.8%	96.6%	80.9%	94.5%	97.3%	92.9%	94.4%	41.6%	84.8%	–	89.9%	83.8%	93.6%	94.1%	121%	89.3%
CCCCC[C@H](O)C/C=C1/C(=O)C=C[C@@H]1C/C=C\CCCC(=O)O	74.6%	83.7%	91.1%	84.1%	66.9%	97.2%	46.3%	81%	83.3%	78%	67.8%	30.1%	116%	–	87.9%	67%	93.7%	92.8%	85.8%	70.1%
COc1cccc(/C=C2\C=C(c3ccccc3)N(Cc3ccccc3)C2=O)c1	71.1%	73%	51%	69.4%	72.3%	18.1%	56.4%	47.9%	57.3%	74.3%	93.9%	36.1%	98.2%	–	39.8%	56.2%	44.6%	53.3%	83.3%	5.88% (active)
C=C1CC[C@H](C(C)C)[C@@H]2[C@H]1[C@H]1CC(=C)[C@@H](O)CC[C@@](C)(O)[C@@H]2O1	81.6%	95.2%	95.4%	84.3%	108%	86.3%	89.5%	86.2%	82.6%	117%	102%	97.8%	98%	105	108%	94.7%	98.4%	98.1%	86.2%	98.6%
Cc1oc2nc[nH]c(=O)c2c1C(=O)/C=C/c1ccc(Br)cc1	-11.2% (active)	-8.79% (active)	2.39% (active)	12.1%	–	-10.7% (active)	13.9%	9.19% (active)	11.5%	3.83% (active)	5.67% (active)	10.8%	24.5%	16.1	4.34% (active)	5.39% (active)	14.2%	-9.63% (active)	32.7%	15.4%
NC[C@@H]1O[C@H](O[C@@H]2[C@@H](CO)OC(O[C@@H]3[C@@H](O)[C@H](N)C[C@H](N)[C@H]3OC3O[C@H](CN)[C@@H](O)[C@H](O)[C@H]3N)[C@@H]2O)[C@H](N)[C@@H](O)[C@@H]1O (stereo partly drawn)	100%	109%	120%	115%	105%	125%	–	105%	101%	115%	112%	113%	105%	104	114%	113%	107%	89.3%	106%	104%
CN(C(=O)NCc1cccc(F)c1Cl)[C@H](COC(=O)Nc1cc2ccccc2cn1)CC(O)CO (stereo partly drawn)	96.5%	92.7%	86.4%	64.8%	100%	28%	–	80.9%	68%	111%	94.4%	91.5%	100%	46.8	84.8%	49.8%	69.7%	37%	102%	98.8%
